In PubChem BioAssay AID435005 (Broad Institute, 2010):
The whole screen tested about 300,000 compounds, of which about 2,400 (0.8%) were called active.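 Rule for the calls: active = Every replicate reaches about 75%, or at least half do and their mean reaches it too (limit read from the data); inconclusive = At least half of replicates reach the limit but their mean does not; inactive = Under half of replicates reach the limit.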 Many of the other results were omitted from the sample, so actives are more common in it than they were.

Assay: inhibitors of cytokine-induced beta cell apoptosis, primary screen, luminescence (AID 435005);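 note: 0% = cytokine-treated negative control wells and 100% = positive control rescue; higher means more ATP so stronger rescue from cytokine killing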
Details: INS-1E cytokine-induced death, ATP luminescence, 48 h; hits give high values; percent of positive-control rescue, neutral wells zero; concentration not given here

Compound | protection from apoptosis
COc1ccc(C(=O)NCC2CCCCC2)cc1S(=O)(=O)N1CCCC1 | -0.303% (inactive)
COc1ccc(CCNC(=O)COC(=O)C2CC2C)cc1 (stereo unspecified) | 0.884% (inactive)
COc1ccccc1OCCNc1cc(N2CCOCC2)ccc1[N+](=O)[O-] | -8.92% (inactive)
O=C(O)c1ccc(N/N=C/c2cn(-c3ccccc3)nc2-c2cccs2)cc1 | -0.771% (inactive)
COc1cnc(-c2ccccn2)nc1Oc1ccc(C(C)(C)C)cc1 | 97.3% (active)
CCN(CC)c1ccc(/C=N/NC(=O)c2cnccn2)c(O)c1 | 101% (active)
Cc1cc(C)c[n+](-c2nc3ccccc3nc2[N-]S(=O)(=O)c2cccs2)c1 | -3.34% (inactive)
Cc1nc2ccccc2nc1N/N=C/c1ccc(O)cc1O | 86.1% (active)
CC[C@H]1CN2CCc3cc(OC)c(OC)cc3[C@@H]2C[C@@H]1C[C@H]1NCCc2cc(OC)c(OC)cc21 | 81.8% (active)
CCOc1ccc(NC(=O)CCC(=O)N/N=C/c2ccc([N+](=O)[O-])s2)cc1 | -9.66% (inactive)
COc1cccc(/C=N/Nc2cc(C)nc(-c3ccccc3O)n2)c1O | 83.1% (active)
O=S(=O)(c1ccc(SCc2ccc(Br)cc2)nc1)N1CCOCC1 | -8.12% (inactive)
C/C(N)=C(/C#N)C(=O)COC(=O)c1cc(-c2ccc(C)cc2)nc2ccccc12 | 80.7% (active)
COc1cccc(/C(C)=N/Nc2ncc(Cl)cc2Cl)c1 | -0.169% (inactive)
Cc1cc(Nc2ccccc2)n(C(=O)c2ccc(N)cc2)n1 | -16.4% (inactive)
Cn1nccc1C(=O)NC1CCCc2c1cnn2-c1ccccc1F (stereo unspecified) | 111% (active)
CCCCNc1c(-c2ccc(OC)c(Sc3ccc(OC)cc3)c2)nc2ccc(Cl)cn12 | 16.9% (inactive)
COc1ccc2nc3n(c(=O)c2c1)-c1ccc(Cl)cc1C(=O)NC3Cc1ccccc1 (stereo unspecified) | 5.15% (inactive)
O=[N+]([O-])c1ccc(O)c(/C=N/Nc2ccccc2[N+](=O)[O-])c1 | 36.9% (inactive)
COc1ccccc1N(CC(=O)Nc1ccc(C)cc1Cl)S(=O)(=O)c1cccs1 | -11% (inactive)
COc1ccc(CCNC(=O)COC(=O)Cc2ccccc2F)cc1 | -2.5% (inactive)
CCc1ccc(-c2nn(-c3ccccc3)cc2CSC(=N)N)cc1 | 89.4% (active)

Compound | protection from apoptosis
O=S(=O)(NCC1CN(S(=O)(=O)c2ccc3c(c2)OCCO3)C1)c1c(F)cccc1F | -0.452% (inactive)
CCN(C[C@H]1N[C@@](CC)(C(=O)OC)[C@H]2C(=O)N(Cc3ccccc3)C(=O)[C@@H]12)S(=O)(=O)c1ccc(C(F)(F)F)cc1 | 13.9% (inactive)
CCNC(=S)N1CCN(S(=O)(=O)c2ccc(Cl)s2)CC1 | -2.64% (inactive)
O=C(Nc1cc(S(=O)(=O)Nc2ccc(Cl)cc2)ccc1O)c1ccc(F)cc1F | 3.17% (inactive)
CN(Cc1ccc(F)cc1)C(=O)CN1C(=O)c2ccccc2S1(=O)=O | -4.27% (inactive)
COc1ccc(CNc2nc(NCc3ccc(OC)cc3)c3ncn(C4CCCC4)c3n2)cc1 | -10.2% (inactive)
Clc1ccc(C[n+]2cc(-c3ccccc3)n3c2CCC3)cc1 | -17.9% (inactive)
Cc1ccccc1NCC(=O)N/N=C\c1ccc([N+](=O)[O-])s1 | 3.12% (inactive)
Cc1cc(NS(=O)(=O)c2ccc(NC(=O)c3cccnc3)cc2)nc(C)n1 | -3.28% (inactive)
Cc1ccc(OCCCn2c(=O)oc3ccccc32)cc1 | 1.16% (inactive)
O=C(/C=C/c1ccc([N+](=O)[O-])o1)NNC(=O)c1ccc(F)cc1 | 93.8% (active)
Oc1ccc(N=Nc2nccs2)c(O)c1 | 98.3% (active)
Cc1c(C(=O)Nc2cccc(S(=O)(=O)N3CCOCC3)c2)oc2ccccc12 | -9.31% (inactive)
COc1ccc(S(=O)(=O)N(C)C[C@@H]2Oc3ccc(NS(=O)(=O)c4cn(C)cn4)cc3C(=O)N([C@@H](C)CO)C[C@@H]2C)cc1 | -2.08% (inactive)
CCC(=O)/C(=C(/O)c1ccccc1)c1nc2ccccc2[nH]1 | -5.02% (inactive)
CC(=O)N1CCCc2cc(S(=O)(=O)N3CCCC(C(=O)N4CCN(c5cccc(Cl)c5)CC4)C3)ccc21 (stereo unspecified) | 89.9% (active)
CCOC(=O)[C@H]1[C@H]2COc3cc(OC)ccc3[C@@H]2N2C(=O)CN(Cc3ccc(Cl)cc3)C(=O)[C@@]12C | -0.794% (inactive)
COc1ccc(CCNc2cc(N3CCN(C(=O)c4ccccc4OC)CC3)ccc2[N+](=O)[O-])cc1OC | 85.3% (active)
COc1ccccc1CNC(=O)COC(=O)c1cccs1 | -8.13% (inactive)
O=C1COc2ccc(C(=O)COC(=O)c3ccccc3Cl)cc2N1 | -5.54% (inactive)
NS(=O)(=O)c1ccc(CNC(=S)NC(=O)c2ccco2)cc1 | 2.51% (inactive)
Cc1cc(CN(C)C(=O)c2cc(COc3ccc(C)c(C)c3)on2)n[nH]1 | -0.122% (inactive)

Compound | protection from apoptosis
CCCCCCn1c(CN2CCCCC2)nc2c1c(=O)n(C)c(=O)n2C | 2.42% (inactive)
COC(=O)[C@]1(Cc2ccccc2)N[C@H](CN(C)S(=O)(=O)c2ccc(OC(F)(F)F)cc2)[C@@H]2C(=O)N(C)C(=O)[C@@H]21 | -3.66% (inactive)
COC(=O)[C@]1(CC(C)C)N[C@H](c2ccc(SC3CCCCC3)cc2)[C@@H]2C(=O)N(C)C(=O)[C@@H]21 | 2.66% (inactive)
Cc1cc(N2CCN(S(=O)(=O)c3ccc(C)c(C)c3)CC2)c2ccccc2n1 | 10.4% (inactive)
CC[C@@H]1CCCCc2ccccc2[C@@H](C(=O)C[C@H](O)CC(C)=O)OC1=O | -2.96% (inactive)
COc1cccc(CNCCc2c[nH]c3ccccc23)c1OCc1ccccc1F | 82.8% (active)
COc1ccc(CCNC(=O)CSc2nnc(CNC(=O)c3cccs3)o2)cc1OC | -5.35% (inactive)
O=C(c1cccnc1)N(c1cc2sc(=O)oc2c2ccccc12)S(=O)(=O)c1ccccc1 | 81.4% (active)
COc1ccc(S(=O)(=O)/N=C2\C=C(NS(=O)(=O)c3ccccc3)C(=O)c3ccccc32)cc1 | 1.27% (inactive)
Cc1noc(C)c1S(=O)(=O)N(C)C[C@H]1Oc2ccc(NC(=O)C3CC3)cc2C(=O)N([C@H](C)CO)C[C@@H]1C | 4.52% (inactive)
Oc1ccc(CN2CCN(c3ncccn3)CC2)cc1 | -1.21% (inactive)
O=C(Nc1nc2ccc([N+](=O)[O-])cc2s1)c1ccc(S(=O)(=O)N2CCCc3ccccc32)cc1 | 113% (active)
COc1ccc(Cl)cc1NC(=O)COC(=O)c1ccc(Br)o1 | -10.1% (inactive)
COc1cc(/C=C/C(=O)OCC(=O)NCCCc2ccccc2)ccc1O | -1.98% (inactive)
C#CCOCCOCCOCCNc1nc(N2CCN(C(=O)C([C@@H](C)O)n3cc([C@@H](N)CCCCN)nn3)CC2)nc(N2CCN(C(=O)[C@H](CCCCN)n3cc(CN)nn3)CC2)n1 (stereo partly specified) | 0.272% (inactive)
COc1ccc(C)cc1NC(=O)c1cc(-c2ccccc2)nc2c1cnn2C(C)C | 15.6% (inactive)
COc1ccccc1NC(=O)/C=C/C(=O)O | -6.73% (inactive)
CC(=O)N1c2ccc(S(=O)(=O)N3CCCC(C(=O)Nc4cccc(Cl)c4)C3)cc2CC1C (stereo unspecified) | 6.26% (inactive)
COc1cc2nc(Cl)nc(NCCO)c2cc1OC | -1.61% (inactive)
COC(=O)[C@]1(Cc2ccccc2)N[C@H](CN(C)S(=O)(=O)c2ccc(F)cc2)[C@@H]2C(=O)N(Cc3ccccc3)C(=O)[C@@H]21 | 10.3% (inactive)
O=C(Nc1cn(-c2ccccc2)nc1-c1ccccc1)c1ccccc1 | 2.47% (inactive)
O=C(NCCCN1CCOCC1)c1cn(-c2ccccc2)nc1-c1ccc(F)cc1 | -0.73% (inactive)

Compound | protection from apoptosis
CC1CCCCC1NCC(=O)Nc1ccccc1C(=O)Nc1ccccc1 (stereo unspecified) | 4.75% (inactive)
N#Cc1cccc(Nc2c3c(nc4ccccc24)CCCC3)c1 | 10.5% (inactive)
CC(C)OCCCNC(=O)c1cc(Sc2ccc(F)cc2)nc2ccccc12 | 0.00619% (inactive)
COc1ccc(C(=O)COC(=O)C(O)c2ccccc2)c(OC)c1 (stereo unspecified) | -0.354% (inactive)
CCC(=O)NC(Nc1nc2ccc(C)cc2s1)(C(=O)OC)C(F)(F)F (stereo unspecified) | -2.12% (inactive)
O=C(CNC(=O)c1ccco1)NNC(=O)c1ccc(Br)cc1 | -6.27% (inactive)
CN(Cc1ccc(CNC[C@H]2O[C@@H](n3cnc4c(N)ncnc43)[C@H](O)[C@@H]2O)o1)S(C)(=O)=O | -10.1% (inactive)
COc1cccc(NC(=O)CSc2nnc(C3CCCCC3)n2N)c1 | -3.75% (inactive)
COc1cc(NC(=O)c2cncc(-c3ccc(C#N)cc3)c2)cc(C(=O)Nc2cccc(C(F)(F)F)c2)c1 | 23.5% (inactive)
CC(C)n1cnc2c(NCc3ccccc3)cc(N[C@@H](CO)Cc3ccccc3)cc21 | 135% (active)
CC(C)(C)c1cc(C(=O)N/N=C/c2ccc([N+](=O)[O-])s2)n[nH]1 | 111% (active)
O=C(Cc1nc2ccccc2[nH]c1=O)c1ccc(Cl)cc1 | -0.338% (inactive)
O=C(CSc1nc2ccccc2c(=O)n1Cc1ccc(F)cc1)NCC1CCCO1 (stereo unspecified) | -5.32% (inactive)
COc1ccc(C(=O)Nc2cc(S(=O)(=O)N3CCCC3)ccc2Cl)cc1 | -1.79% (inactive)
COc1ccc(OCCCC(=O)Nc2cccc(S(=O)(=O)N3CCCCCC3)c2)cc1 | -3.4% (inactive)
COc1cc(/C=C/C(=O)OCC(=O)c2ccccc2)cc(OC)c1OC | -3.69% (inactive)
CN(CCc1ccccn1)C(=O)c1ccc(OC2CCN(Cc3ccccn3)CC2)cc1 | 0.235% (inactive)
COc1ccccc1S(=O)(=O)NCc1ccc(C(=O)N(C)Cc2ccc(F)cc2)cc1 | -4.62% (inactive)
Cc1ccc(OCc2cc(C(=O)N(C)CCc3ccccc3)no2)cc1C | -0.126% (inactive)
CC(OC(=O)c1cc2ccccc2[nH]1)C(=O)N(C)c1ccccc1 (stereo unspecified) | -1.05% (inactive)
